Reference: PubChem BioAssay (Tox21)
The source made the active and inactive calls. Calls come from the whole dose curve; as a rule, active = well fitted curve in the direction sought with a large enough effect in the repeat runs; inconclusive = weak or mixed curves; inactive = flat fitted curve, though single readings scatter.

Assay: qHTS assay to test for compound auto fluorescence at 535 nm (green) in HepG2 cells (AID 720675)
Conditions: green autofluorescence 485/535 nm, 1 h; series mostly up to 91.3 µM
Description: National Center for Advancing Translational Sciences [NCATS]
NIH Chemical Genomics Center [NCGC]
U.S. Environmental Protection Agency [EPA]
National Institutes of Environmental Health Sciences [NIEHS]
National Toxicology Program [NTP]
U.S. Food and Drug Administration [FDA]
Compound auto fluorescence often interferes with screening of the compound library against various biological targets and signaling pathways. Some of these compounds may have fluorophoric properties. Such properties may interfere with the assay outputs resulting in false positives and/or negatives. To decrease such complications and ensure the compound activities are relevant in terms of biological response, the Tox21 10K compound library was screened for auto fluorescence.
From the fluorophores used as reporter signals in our screening assays, the auto fluorescence equivalencies of compounds against three fluorophores have been evaluated: Triamterene, Fluorescein and Rose Bengal sodium for blue, green and red fluorescence, respectively. The fluorescence intensities were measured using Excitation/Emission wavelengths at 405/460nm, 485/535nm and 540/590nm for blue, green and red labels, respectively. This assay includes the green fluorescence data.
Tox21 Assay Protocol Summary:
2,000 HepG2 cells in 5 uL of culture medium (MEM containing 10% FBS) per well were dispensed into black wall/clear bottom 1536-well plates using a Multidrop Combi Dispenser (ThermoFisher Scientific, Waltham, MA). The assay plates were incubated overnight at 37 C to allow cell attachment to the well bottom, followed by the transfer of 23 nL compound or DMSO vehicle by a pintool work station (Kalypsys , San Diego, CA). After the assay plates were incubated for 1 hr at 37 C and 5% CO2, fluorescence intensities in the assay plates were measured by an Envision (PerkinElmer, Shelton, CT) plate reader using three labels for measuring blue, green and red fluorescence at […] 460, 535 and 590 nm respectively.
For CCCCOC(=O)c1ccc(N)cc1, the outcome was “inactive”. In the case of O=S(=O)(O)c1ccccc1, the outcome is reported as “inactive”. With CC(=O)c1ccc(O)cc1 the outcome was “inactive”. With CCCCCCCCCCO the outcome was “inactive”. With CCNc1cccc(C)c1 the outcome was “inactive”. For CN(C)CCOC(=O)COc1ccc(Cl)cc1, the outcome was “inactive”. With O=S(=O)(O)c1ccc(N=Nc2c(O)ccc3cc(S(=O)(=O)O)ccc23)cc1 the outcome was “inactive”. For C=CC(=O)OCCC(=O)O, the outcome was “inactive”. With Brc1ccc(Br)c(Br)c1 the outcome was “inactive”. For CC(C)CCCCCCCOC(=O)CCCCC(=O)OCCCCCCCC(C)C, the outcome was “inactive”. For COc1ccccc1OCC(O)CO (stereo not given), the outcome was “inactive”. In the case of CCNC(=S)NCC, the outcome is reported as “inactive”. For O=C(O)c1cc2ccccc2cc1O, the outcome was “inactive”. In the case of C=C(C)CNCC, the outcome is reported as “inactive”. For c1ccc2c(c1)Cc1ccccc1-2, the outcome was “inactive”. With C=CCc1ccc(OC)c(OC)c1 the outcome was “inactive”. For CC(C)(C#N)c1cc(Cn2cncn2)cc(C(C)(C)C#N)c1, the outcome was “inactive”. In the case of C=C(C)[C@H]1CC=C(C)C(=O)C1, the outcome is reported as “inactive”. In the case of Nc1ccc(Cl)c(N)c1, the outcome is reported as “inactive”. With COc1ccc(N)c(C)c1 the outcome was “inactive”. For OCc1cccc(Oc2ccccc2)c1, the outcome was “inactive”. In the case of CC(C)CC(C)O (stereo not given), the outcome is reported as “inactive”. With O=C1CCCC1 the outcome was “inactive”. With C=CC[N+](C)(C)CC=C the outcome was “inactive”. With O=C1C(c2[nH]c3ccccc3c2O)=Nc2ccccc21 the outcome was “inactive”. With O=C(OCC1CCC2OC2C1)C1CCC2OC2C1 (stereo not given) the outcome was “inactive”. For CCCCCCCCCCCCCCCCO, the outcome was “inactive”. For NCCN1CCNCC1, the outcome was “inactive”. For CCO[Si](CCCN)(OCC)OCC, the outcome was “inactive”. With CCCCC(C=O)CC (stereo not given) the outcome was “inactive”. For NCCNCCN, the outcome was “inactive”. With CC(=O)OCCOC(C)=O the outcome was “inactive”. In the case of CC1(C)CC(N)CC(C)(CN)C1 (stereo not given), the outcome is reported as “inactive”. With CCCCCCO the outcome was “inactive”. In the case of O=C(O)c1ccccc1C(=O)O, the outcome is reported as “inactive”. For CCCCCCCCCCCC(=O)OC, the outcome was “inactive”. With CCCCCC(=O)O the outcome was “inactive”. For CCNc1ccccc1, the outcome was “inactive”. In the case of CC(=O)OC1CC(C)OC(C)O1 (stereo not given), the outcome is reported as “inactive”. In the case of O=C(O)Cn1c(=O)n(Cc2ccc(Br)cc2F)c(=O)c2ccc(Cl)cc21, the outcome is reported as “inactive”.
